# In the library only some 10% were active in any assay of this set; here they are far more common.
# LMNA splice mod = qHTS Assay for Modulators of Lamin A Splicing; HeLa LMNA splicing GFP/RFP minigene ratio, 48 h; Potency, µM (highest dose often 46.1 µM), inactives show at the top dose ratio change, negative = inhibition, most hits filed as inhibitors; actives 0.01% (n = 200,000); AID 1487, 2009; active = well fitted inhibition curve with a large enough effect in the signal ratio, with a control signal flat, not every such curve was filed as active; inconclusive = small, poorly fitted or top-dose-only effect, or effect the other way, or a change in a side signal; the % refers to the signal ratio; note: potency is the fitted concentration of half-maximal effect
#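 S3 HeLa stable clones carrying a lamin A-EGFP splicing minigene plus DsRed2 were seeded at 600 cells/well in Opti-MEM with 2% FBS, pin-dosed and incubated 48 h at 37°C. Acumen cytometry (488 nm) gave the GFP/RFP total-intensity ratio.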
# ALDH1A1 block = qHTS Assay for Inhibitors of Aldehyde Dehydrogenase 1 (ALDH1A1); Aldehyde dehydrogenase 1A1 (Homo sapiens), P00352; Purified ALDH1A1, NADH fluorescence, propionaldehyde substrate; Potency, µM (titrated, usually from 75.3 µM), inactives show at the top dose activity, negative = inhibition, most hits filed as inhibitors; actives 7.3% (n = 220,000); AID 1030, 2008;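 note: potency is the fitted concentration of half-maximal effect; plate controls were no enzyme wells and a reference inhibitor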
# HPGD block = qHTS Assay for Inhibitors of HPGD (15-Hydroxyprostaglandin Dehydrogenase). purified HPGD, NADH fluorescence kinetic, PGE2 substrate. Potency, µM, for the others: top-dose activity change, negative = inhibition, usual class: inhibitors. actives 4.3% (n = 150,000); note: potency is the fitted concentration of half-maximal effect
# Target sequence (P15428 whole entry, looked up): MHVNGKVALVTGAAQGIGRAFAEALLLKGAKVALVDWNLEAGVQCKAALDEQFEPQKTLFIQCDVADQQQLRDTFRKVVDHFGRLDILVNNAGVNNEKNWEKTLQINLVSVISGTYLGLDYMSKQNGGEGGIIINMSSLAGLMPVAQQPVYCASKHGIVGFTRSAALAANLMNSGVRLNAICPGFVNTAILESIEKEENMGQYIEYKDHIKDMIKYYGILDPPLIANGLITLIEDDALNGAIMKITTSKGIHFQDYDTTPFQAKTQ
#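 NADH formation kinetics: reaction with 30 uM PGE2 and 1 mM NAD+ (final), 20 nM enzyme, Tris-HCl pH 8 with Tween 20, after 15 min compound preincubation at room temperature. Fluorescence change, last versus first of five reads.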
# PNC inhibitor = High Content Assay for Compounds that inhibit the Assembly of the Perinucleolar Compartment; PC3M PTB-GFP, PNC prevalence imaging, 16 h; active compounds read low; activity change (PNC), negative = inhibition, % at 10 µM; actives 3.1% (n = 140,000);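 active = readout at or below -70, meaning at least 70% loss of cells showing the perinucleolar compartment, a nuclear body marking cancer cells; inconclusive = readout between -30 and a set limit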;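 note: plate controls were DMSO wells for no effect and camptothecin positive control wells for full effect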
#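 Compounds are pinned in duplicate onto adhered PC3M cells stably expressing GFP-tagged PTB and incubated 16 h at 37 C. Cells are then fixed, nuclei stained with Hoechst, and PNC-positive cells counted.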
# ALOX12 inhib = qHTS Assay for Inhibitors of 12-hLO (12-human lipoxygenase); purified 12-hLO, xylenol orange hydroperoxide absorbance; Polyunsaturated fatty acid lipoxygenase ALOX12 (Homo sapiens), P18054; Potency, µM (doses to about 57.1 µM), inactives show at the top dose activity change, negative = inhibition, usual class: inhibitors; AID 1452, 2008; actives 0.12% (n = 150,000); active = well fitted inhibition curve with a large enough effect; inconclusive = small, poorly fitted or top-dose-only effect; note: potency is the fitted concentration of half-maximal effect; nearly all actives have a fitted effect of over 55% in size
#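 Lipoxygenase turnover measured by absorbance at 573 and 405 nm after Fe-XO development. Human 12hLO 150 nM, arachidonate 40 uM, pH 7.0 Hepes buffer with detergent; 15 min compound preincubation, 30 min reaction.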
# * hit, by the source's call; ? = inconclusive; · = not tested or not shown; [ ] = another dose, or the depositor's remark. Unless noted, calls come from the whole dose curve; as a rule, active = well fitted inhibition curve with a large enough effect (not every such curve was filed as active); inconclusive = small, poorly fitted or top-dose-only effect, or another doubt; inactive = no such curve, though single readings can be large or run the other way. Unless noted, % is set by controls: 0 for no effect and ±100 for the full control effect.
SMILES,LMNA splice mod,ALDH1A1 block,HPGD block,PNC inhibitor,ALOX12 inhib
O=C(O)CNC(=S)N(Cc1ccccc1F)C1CCCCC1,-8.0%[46 µM],?,·,·,·
COC(=O)c1ccc(CC(=O)c2c(C)cc(O)cc2O)o1,-6.7%,28.2µM*,·,-19.0,?
Cc1nn(Cc2ccccc2)c(C)c1N,-6.5%,-2.0%,-7.3%,-90.3*,4.5%
CC(=O)OC[C@@H]1O[C@@H](O/N=C2/C[C@@H](O)[C@@H](O)[C@@H]3[C@@H]4C(=O)N(c5cccc(Oc6ccccc6)c5)C(=O)[C@H]4CC[C@@H]23)[C@H](OC(C)=O)[C@H](OC(C)=O)[C@@H]1OC(C)=O,·,-5.2%[13.5 µM],·,·,·
Cc1ccc(-n2nc(C)c3c2OC(N)=C(C#N)C3c2ccc(C)o2)cc1 (stereo unspecified),-19.0%,1.58µM*,-25.1%,46.0,-11.0%
CCc1ccc(S(=O)(=O)Nc2ccc3c(c2)n(C)c(=O)c(=O)n3C)cc1,-12.1%[46 µM],·,·,·,·
CS(=O)(=O)N(Cc1ccccc1)c1ccc(C(=O)NCC2CCCO2)cc1 (stereo unspecified),-5.0%,7.7%,-24.7%,24.8,3.8%
Cc1[nH]n(-c2ccccc2)c(=O)c1C(C[N+](=O)[O-])c1ccc(Cl)cc1 (stereo unspecified),?,20µM*,28.2µM*,12.8,-8.1%
CCN(CC)S(=O)(=O)c1ccc(N2CCOCC2)c(NC(=O)CCC2CCCCC2)c1,-12.9%,1.58µM*,?,-13.1,-1.0%
Cc1ccc(NC(=S)N/N=C/c2ccc(Cl)c([N+](=O)[O-])c2)cc1,-4.9%,17.1%,-0.4%,-8.9,6.5%
Cc1cccc2cc(CN(Cc3cccs3)Cc3nnnn3Cc3ccccc3)c(=O)[nH]c12,?,2.82µM*,-29.5%,-3.0,-7.2%
CCn1nc(C(=O)Nc2ccc(S(=O)(=O)Nc3nccs3)cc2)c2ccccc2c1=O,?,28.2µM*,-21.3%,21.7,3.4%
O=C(Nc1ccc(OCC(=O)N2CCOCC2)cc1)Nc1cccc(Cl)c1,13.8%[46 µM],1.1%,·,·,·
O=c1c(-c2ccc(F)cc2)nc2cnc(N3CCOCC3)nc2n1Cc1ccc(F)cc1,23.5%,?,·,·,·
COc1ccc(-c2nn(-c3ccccc3)cc2/C=C2/SC(=S)N(Cc3ccco3)C2=O)c(C)c1,17.5%,-9.1%,-9.5%,23.0,0.6%
CO[C@H]1COC(=O)C/C=C\[C@@H](C)COC(=O)[C@@H](CCSC)NC(=O)C/C=C\[C@@H]1C,·,4.3%[13.5 µM],·,·,·
S=c1[nH]nc(-c2ccco2)n1/N=C/C(Cl)=C/c1ccccc1,·,-4.9%,·,·,·
CCN(CC)C(=O)c1sc(NC(=O)C(Sc2ccccc2)c2ccccc2)c(C(=O)OC(C)C)c1C (stereo unspecified),-0.7%,-15.3%,-21.1%,11.4,3.6%
Clc1ccc2ncc(-c3nnnn3-c3ccccc3)c(-c3ccccc3)c2c1,?,11.2µM*,-10.3%,?,0.3%
COc1ccc(-c2[nH]c(-c3ccccc3)nc2SCC(=O)Nc2nccs2)cc1,?,4.7%,-25.0%,-97.6*,2.6%
COc1ccccc1-c1cc(NCc2cnc(C)cn2)ncn1,4.4%,?,·,·,·
Cc1ccc(C)c(NC(=O)c2cnn(-c3cccc(F)c3)c2C2CCN(C(=O)OC(C)(C)C)CC2)c1,-16.1%[46 µM],·,·,·,·
COC(=O)c1ccc(N2CCN(C(C)=O)CC2)c(NC(=O)COc2ccccc2C)c1,2.8%[46 µM],7.94µM*,·,·,·
O=C(O)[C@H]1CCCC[C@@H]1C(=O)Nc1nc2ccccc2[nH]1,·,-2.2%[13.5 µM],-7.1%,·,-1.2%[11.4 µM]
CC1=C(C(=O)Nc2ccc(F)c(F)c2)C(c2cccs2)NC(=S)N1 (stereo unspecified),3.1%,0.631µM*,-6.4%,-16.7,-1.7%
SMILES,LMNA splice mod,ALDH1A1 block,HPGD block,PNC inhibitor,ALOX12 inhib
COc1cc(S(=O)(=O)N(Cc2ccc(C)cc2)Cc2ccco2)ccc1-n1cnnn1,?,12.6µM*,-9.5%,16.5,-5.4%
CCN1CCCc2cc(CN(CCN3CCOCC3)C(=S)Nc3cccc(OC)c3)ccc21,-8.6%[46 µM],15.8µM*,·,·,·
COc1ccc(-c2noc(CCC(=O)NC3CCCCC3)n2)cc1OC,7.3%,6.3%,35.5µM*,-1.0,4.5%
Cc1cc(C)n(C(=O)CNC(=O)COc2ccccc2)n1,4.1%,10.9%,31.6µM*,-8.6,-1.9%
Cn1c(SCC(=O)NC(C)(C)C)nnc1-c1cccc(NC(=O)c2ccccc2F)c1,8.3%,2.2%,-1.0%,-13.4,-3.7%
COCCn1c(NC(=S)NC(=O)C2CC2)cc(=O)[nH]c1=O,?,0.631µM*,·,·,·
O=C(Oc1ccccc1)n1c(=S)oc2ccccc21,-3.3%,?,-11.7%,?,4.3%
Cc1c(OCc2nn[nH]n2)ccc2c(-c3ccccc3)cc(=O)oc12,-3.7%,15.8µM*,12.6µM*,25.8,-4.2%
O=C(O)CSc1nnc(COc2ccc([N+](=O)[O-])cc2)n1-c1ccccc1,10.0%[46 µM],20µM*,·,·,·
CN(CC(=O)N1CCCC1)S(=O)(=O)c1ccc2ccccc2c1,-4.4%[46 µM],?,·,·,·
N#CC1=C(C2CC2)CC(c2ccccc2)C(C#N)=C1N (stereo unspecified),18.4%,?,-16.4%,1.6,?
CC1=NN(c2ccccc2)C(=O)C1c1ccccc1 (stereo unspecified),5.7%,16.5%,0.1%,-90.9*,-5.8%
COc1ccccc1NC(=O)CSC(N)=O,?,1.58µM*,-3.8%,21.2,-4.1%
C(=N\c1nc2ccccc2n1CCN1CCCCC1)/c1ccc2c(c1)OCO2,3.0%,?,-6.5%,?,3.8%
O=C(O)C=C1C2CC3CC(C2)CC1C3,12.1%,-1.3%,4.6%,-82.0*,-5.1%
CCOc1ccc(NS(=O)(=O)c2ccc(C(=O)N(C)C)s2)cc1,-3.3%[46 µM],·,·,·,·
Nc1nc(Nc2ccccc2)nc2c1ncn2[C@@H]1O[C@@H](CO)[C@H](O)[C@H]1O,·,-10.3%,-6.5%,·,-2.7%
Cc1ccc(S(=O)(=O)N(C)CC(=O)N2CCCC2)cc1,7.2%,3.55µM*,-12.7%,1.1,-0.9%
CC(=O)Nc1ccc(OS(=O)(=O)c2ccc([N+](=O)[O-])cc2)cc1,?,25.1µM*,·,·,·
COc1ccc(NS(=O)(=O)c2ccc(NC(=S)NC(=O)c3cccnc3)cc2)nn1,·,15µM*,·,·,·
c1ccc(CNc2nnnn2-c2ccccc2)cc1,?,39.8µM*,-16.4%,-2.5,4.0%
CN(c1ccccc1)c1ccc(/C=C(\CCC(=O)O)c2nc3ccccc3s2)cc1[N+](=O)[O-],?,12.6µM*,25.1µM*,35.9,-0.7%
Cn1nnc2c(NCCc3ccccc3)ncnc21,4.9%[46 µM],·,·,·,·

# Screens: PubChem BioAssay, National Center for Advancing Translational Sciences (NCATS)
